VP16 counter: VP16 counterscreen qHTS for inhibitors of ROR gamma transcriptional activity | Drosophila S2 Gal4-VP16 UAS-luciferase, luminescence, 20 h | Potency, µM (doses to about 53.6 µM), without a hit: at the highest dose activity, negative = inhibition, usual class: inhibitors | hit rate 3.5% among 310,000 | AID 2546, 2010;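 further: Gal4-VP16 expression switched on by copper sulfate through the metallothionein promoter; potency means the concentration at half of the fitted maximal effect; nearly all actives have a fitted effect of over 50% in size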
B2AR arrestin: qHTS assay of beta-arrestin-biased ligands of beta2-adrenergic receptor. Beta-2 adrenergic receptor (Homo sapiens), P07550. beta-arrestin recruitment to beta2AR, cell-based reporter. Potency, µM (titrated, usually from 46.1 µM), without a hit: at the highest dose activation, actives largely listed as activators. hit rate 0.02% among 330,000;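 further: potency means the concentration at half of the fitted maximal effect; 0% = DMSO controls and full agonism = EC100 isoproterenol or metaproterenol; nearly all actives have a fitted effect of over 65% in size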
ELG1 repair inh: qHTS screen for small molecules that inhibit ELG1-dependent DNA repair in human embryonic kidney (HEK293T) cells expressing luciferase-tagged ELG1; Potency, µM (series often up to 46.1 µM), without a hit: at the highest dose activity change, negative = inhibition, hits mostly inhibitors; AID 504467, 2011; hit rate 2.3% among 330,000; HEK293T ELG1-luciferase reporter, luminescence, 16 h; DNA damage induced by 5-fluorouridine; further: potency means the concentration at half of the fitted maximal effect; nearly all actives have a fitted effect of over 55% in size
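DMSO vehicle served as the neutral condition. Each well held 2,000 cells given 5-fluorouridine plus compound; after 16 hr at 37 °C/5% CO2, ONE-Glo was added and luciferase measured 30 min later.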
TSHR antag: Antagonists of the Thyroid Stimulating Hormone Receptor: HTS campaign | Thyrotropin receptor (Homo sapiens), P16473 | TSHR-expressing cells, TSH-stimulated cAMP HTRF, 2 h; hits give low values | activity change, negative = inhibition, % at 11.5 µM | hit rate 0.2% among 330,000 | AID 504810, 2011;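 active means activity change below a set negative limit, meaning inhibition stronger than a set level, cut at about -70% in these data; inconclusive means activity change between two set negative limits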
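TSHR-expressing cells were treated with compounds, then stimulated with TSH at EC80 (4nM final) for 2 hours at 37 deg C. Cellular cAMP was measured by HTRF competition between lysate cAMP and cAMP-d2 for a cryptate-labelled anti-cAMP antibody.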
RORgamma inh: qHTS for inhibitors of ROR gamma transcriptional activity; hit rate 5.4% among 310,000; Drosophila S2 Gal4-RORgamma UAS-luciferase reporter, 20 h; AID 2551, 2010; Nuclear receptor ROR-gamma (Mus musculus), P51450; Potency, µM (highest dose often 53.6 µM), without a hit: at the top dose activity change, negative = inhibition, hits mostly inhibitors; further: potency means the concentration at half of the fitted maximal effect; nearly all actives have a fitted effect of over 60% in size
Target sequence (P51450 whole entry, looked up, the tested form may be a part): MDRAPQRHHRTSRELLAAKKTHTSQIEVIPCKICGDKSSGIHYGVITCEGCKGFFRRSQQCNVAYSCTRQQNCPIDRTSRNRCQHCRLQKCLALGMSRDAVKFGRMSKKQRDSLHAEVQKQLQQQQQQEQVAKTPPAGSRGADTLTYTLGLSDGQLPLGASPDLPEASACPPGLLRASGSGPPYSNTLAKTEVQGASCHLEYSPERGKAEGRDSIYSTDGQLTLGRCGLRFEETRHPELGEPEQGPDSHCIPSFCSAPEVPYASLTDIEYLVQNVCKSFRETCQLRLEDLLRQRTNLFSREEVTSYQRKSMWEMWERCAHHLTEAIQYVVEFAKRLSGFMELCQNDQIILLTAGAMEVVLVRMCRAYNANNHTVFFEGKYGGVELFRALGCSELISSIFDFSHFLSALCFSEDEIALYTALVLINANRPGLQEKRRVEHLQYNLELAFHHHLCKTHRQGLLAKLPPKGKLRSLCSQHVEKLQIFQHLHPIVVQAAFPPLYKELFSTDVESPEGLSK
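Read-out: Photinus luciferase luminescence; inhibitors lower reporter signal. Insect Schneider cells with Gal4-ROR gamma fusion under metallothionein promoter, UAS reporter; 700 uM final copper sulfate induction, 20 hr, ambient temperature.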
Numbers without * were called inactive; ? = inconclusive; nt = not tested or not shown; [ ] = remark or other dose. Only some compounds are listed: those with a hit (about 7.5% of all), similar ones and a draw of the others. Unless noted, the call rests on the fitted dose curve; in most records, active means well fitted curve in the direction sought with a large enough effect; inconclusive means small, poorly fitted or top-dose-only effect, or another doubt; inactive means no such curve, though single readings can be large; an effect the other way counts as inactive or inconclusive. Unless noted, on the % scale 0 is the no-effect control and ±100 the full control effect.

SMILES	VP16 counter	B2AR arrestin	ELG1 repair inh	TSHR antag	RORgamma inh
O=C(CCC(=O)N1CCN(c2ccc(Cl)c(Cl)c2)CC1)c1ccccc1	-27.5%	-0.1%	-15.5%	-9.5	26.5%
Cc1ccc(NC(=O)C/C(N)=N/OC(=O)Nc2cccc(Cl)c2)cc1	nt	0.1%	17.2%	-5.7	nt
CCOc1ccccc1NC(=O)c1ccc(C(=O)Nc2ccccc2OCC)nc1	?	-1.0%	?	-1.0	-11.6%
CCC[C@@H]1C[C@@H](C(=O)N[C@@H]([C@H]2O[C@H](SC)[C@H](O)[C@@H](O)[C@H]2O)[C@@H](C)O)N(C)C1	3.0%	nt	nt	nt	-12.1%
CS(=O)(=O)N1CCc2cc(-c3csc(NC(=O)Cc4cccs4)n3)ccc21	?	0.2%	5.8µM*	?	16.6%
CCCCC/C=C\C/C=C\C/C=C\C/C=C\CCCCCC(=O)NCC(=O)O	-14.1%	nt	nt	nt	7.2%
O=C(Nc1ccc(-c2csc(Nc3ccccc3)n2)cc1)c1ccccc1	7.9%	-0.6%	-22.9%	-1.6	21.6%
S=C(NCC1CCCO1)Nc1ccc(Cl)cc1 (centres undefined)	?	-0.1%	?	9.0	10µM*
Cc1cc(/C=N/NC(N)=S)c(O)c(/C=N/NC(N)=S)c1	0.447µM*	3.5%	4.5%	-5.2	0.199µM*
COc1cc(C(=O)NC(=S)Nc2nccs2)cc(OC)c1OC	?	0.1%	8.1%	-0.2	3.16µM*
Cc1ccc(NC(=O)c2oc3ccc(S(=O)(=O)N4CCOCC4)cc3c2C)cc1C	-21.1%	0.2%	?	-6.3	-35.2%
COC(=O)c1ccc(NC(=S)NC2CCCCC2C)cc1 (centres undefined)	3.55µM*	-0.4%	-8.2%	1.9	7.94µM*
CCCCNC(=S)N(C)/N=C/c1c(C)[nH]c2ccccc12	?	-0.7%	-5.9%	-10.6	12.6µM*
Cc1ccc(COc2ccccc2-c2cc(C(=O)N/N=C/c3cccnc3)[nH]n2)cc1	?	1.9%	23.1µM*	14.1	-44.6%
Cc1cc(C(F)(F)F)nc(SCC(=O)c2cccc([N+](=O)[O-])c2)n1	-9.8%	0.0%	-3.9%	-6.3	34.9%
CCCCc1ccc(NC(=O)Nc2cc(C)nn2C)cc1	-9.4%	-0.2%	4.11µM*	-3.5	-6.6%
O=c1ccn(C2OC(COP(=O)(O)OC3C(CO)OC(n4ccc(=O)[nH]c4=O)C3O)C(O)C2O)c(=O)[nH]1 (centres undefined)	-0.2%	nt	nt	nt	6.1%
Cc1cc([N+](=O)[O-])c(C)cc1-c1ccc(/C=N/NC(=O)c2cccnc2)o1	?	0.3%	-15.8%	-5.3	8.91µM*
Cc1ccc(C(=O)N2CCCC(N(C)Cc3ccccc3)C2)s1 (centres undefined)	-1.4%	-0.2%	0.2%	0.4	-18.2%
CCN(CC)S(=O)(=O)c1cccc(C(=O)NC2CCCCC2)c1	6.4%	-0.3%	?	60.7	?
CCNc1ncc2nc(-c3ccc(Cl)cc3)c(=O)n(C[C@H]3CCCO3)c2n1	-5.8%	nt	nt	nt	1.2%
CCCCN(C)C(=O)C(Cc1ccccc1)NS(=O)(=O)c1ccc2c(c1)c(=O)n(C)c(=O)n2C (centres undefined)	-10.2%	0.0%	14.6µM*	-8.9	-36.4%
Cc1ccc(C)c(NC(=S)NCc2cccn2C)c1	11.2µM*	-0.5%	10.4%	5.3	10µM*
CCCC[C@@H]1C[C@H]1C(NC(=O)c1ccccc1)c1ccc(C(F)(F)F)cc1 (some centres undefined)	?	nt	nt	nt	15.8µM*
Cc1c(C(=O)N2CCCCC2)c(S(=O)(=O)N2c3ccccc3CC2C)c(C)n1C (centres undefined)	-5.6%	-0.3%	0.7%	-3.9	-4.2%
CCOC(=O)C1CCN(C(=S)NC2CC3C=CC2C3)CC1 (centres undefined)	6.3%	-0.7%	-0.1%	14.1	-8.0%
O=C(CCCN1CCOCC1)c1ccc2c(c1)OCCO2	?	-0.2%	?	0.4	?
COC(=O)c1ccccc1NC(=S)NC(=O)C1CCCCC1	?	-1.6%	-8.3%	6.8	12.6µM*

Screening results deposited in PubChem BioAssay by National Center for Advancing Translational Sciences (NCATS).
